Results taken from PubChem BioAssay (Tox21).
Inconclusive results are not listed. Calls of active or inactive are those of the source. Unless noted, calls follow the shape of the dose curve; as a rule, active = well fitted curve in the direction sought with a large enough effect in the repeat runs; inconclusive = weak or mixed curves; inactive = no such curve, though single readings can be large; an effect the other way counts as inactive or inconclusive.

Assays:
[1] = qHTS assay to identify small molecule agonists of the vitamin D receptor (VDR) signaling pathway - cell viability counter screen (AID 743224); also: series mostly up to about 63 µM; % is scaled to controls: 0 for no effect and ±100 for the full control effect; nearly all actives have a fitted effect of over 50% in size
How it was run: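 Here cell health was gauged by luminescent ATP detection (CellTiter-Glo, 30 min RT) in VDR-bla cells that had been incubated with test compounds for 16 h at 37C and 5% CO2.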

[2] = qHTS assay to identify small molecule antagonists of the vitamin D receptor (VDR) signaling pathway - cell viability counter screen (AID 743225); also: % is scaled to controls: 0 for no effect and ±100 for the full control effect; nearly all actives have a fitted effect of over 50% in size
How it was run: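 Cells (VDR-UAS-bla HEK 293T) are plated, rested 4 h at 37C, dosed with compound and 3 nM final 1-alpha,25-dihydroxy vitamin D3, and incubated 16 h. Viability is taken from CellTiter-Glo luminescence in the reporter wells.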

[3] = qHTS assay to identify small molecule agonists of the NFkB signaling pathway - cell viability counter screen (AID 1159515; calls by dose curve; also: series mostly up to about 61 µM; % is scaled to controls: 0 for no effect and ±100 for the full control effect; nearly all actives have a fitted effect of over 55% in size)
How it was run: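 5 hr compound treatment of NFkB-bla ME-180 cells (2,000/well, seeded overnight beforehand), followed by reporter substrate for 1.5 hr. CellTiter-Glo added afterward; luminescence after 30 min RT.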

[4] = qHTS assay to identify small molecule agonists of the endoplasmic reticulum stress response signaling pathway (AID 1159516; active = well fitted activation curve with a large enough effect in the signal ratio in the repeat runs, not every such curve was filed as active; the % refers to the signal ratio; also: % is scaled to controls: 0 for no effect and ±100 for the full control effect)
How it was run: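 Reporter HeLa cells (ESRE-beta-lactamase) underwent 5 hr compound incubation at 37 C and 5% CO2 in quantitative HTS format. Detection followed 2 hr of FRET substrate loading at room temperature.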

[5] = qHTS assay to identify small molecule agonists of the endoplasmic reticulum stress response signaling pathway - cell viability counter screen (AID 1159517; calls by dose curve;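 also: HeLa cells carrying an ER stress response element beta-lactamase reporter; series mostly up to about 61 µM; % is scaled to controls: 0 for no effect and ±100 for the full control effect; nearly all actives have a fitted effect of over 50% in size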)
How it was run: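 CellTiter-Glo was added to wells already read for beta-lactamase FRET, and luminescence was recorded 30 min later. Cells: ESRE-bla HeLa, 1,500 per well, compound exposure 5 hr at 37 C.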

[6] = qHTS assay to identify small molecule antagonists of the retinoid-related orphan receptor gamma (ROR-gamma) signaling pathway - cell viability counter screen (AID 1159520); also: % is scaled to controls: 0 for no effect and ±100 for the full control effect; nearly all actives have a fitted effect of over 50% in size
How it was run: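 Tet-on ROR gamma CHO cells (1,000/well) were plated 4 hr, given compounds in DMSO for 2 hr at 37 C, then induced with 1 uM final doxycycline for 16 hr. Viability was read as ATP by CellTiter-Glo luminescence after 30 min.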

[7] = biological target: Nuclear receptor ROR-gamma (Homo sapiens) (UniProt P51449); assay: qHTS assay to identify small molecule antagonists of the retinoid-related orphan receptor gamma (ROR-gamma) signaling pathway (AID 1159521)
How it was run: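 RORγ antagonism is scored from reduced reporter luminescence in Tet-on CHO cells. Induction used 1 uM final doxycycline hyclate for 16 h at 37 C, following a 2 h compound exposure.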

[8] = qHTS assay to identify small molecule agonists of the AP-1 signaling pathway - cell viability counter screen (AID 1159525; calls by dose curve; also: nearly all actives have a fitted effect of over 55% in size)
How it was run: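 ME-180 AP-1-bla, 2500 cells/well, Opti-MEM + 0.5% dialyzed FBS; overnight 37 °C; cpd 15-pt titration, 5 h 37 °C; CellTiter-Glo 30 min RT; luminescence read; normalised to TOAB and DMSO controls.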

[9] = qHTS assay to identify small molecule agonists of the AP-1 signaling pathway (AID 1159526; calls by dose curve; also: % is scaled to controls: 0 for no effect and ±100 for the full control effect)
[10] = biological target: Retinoic acid receptor RXR-alpha (Homo sapiens) (UniProt P19793); assay: qHTS assay to identify small molecule agonists of the RXR signaling pathway (AID 1159527; calls by dose curve; also: % is scaled to controls: 0 for no effect and ±100 for the full control effect; nearly all actives have a fitted effect of over 35% in size)
Sequence of Retinoic acid receptor RXR-alpha (Homo sapiens) (P19793 whole entry, looked up): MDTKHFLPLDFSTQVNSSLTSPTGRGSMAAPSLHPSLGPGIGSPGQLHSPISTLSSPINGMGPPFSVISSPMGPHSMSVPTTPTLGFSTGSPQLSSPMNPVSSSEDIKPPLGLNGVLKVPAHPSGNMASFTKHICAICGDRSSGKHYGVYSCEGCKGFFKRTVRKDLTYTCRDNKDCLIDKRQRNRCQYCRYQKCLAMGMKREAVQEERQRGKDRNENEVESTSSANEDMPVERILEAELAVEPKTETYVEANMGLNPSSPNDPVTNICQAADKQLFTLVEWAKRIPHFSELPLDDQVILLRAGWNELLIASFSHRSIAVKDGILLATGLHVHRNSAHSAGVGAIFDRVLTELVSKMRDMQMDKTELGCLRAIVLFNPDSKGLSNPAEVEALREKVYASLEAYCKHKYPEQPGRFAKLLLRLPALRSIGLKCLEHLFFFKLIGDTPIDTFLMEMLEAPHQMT
How it was run: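 qHTS of the Tox21 10K library in GeneBLAzer RXR-alpha HEK 293T cells carrying a beta-lactamase reporter […]; 16 hr treatment, 9-cis retinoic acid as agonist control, FRET read-out.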

[11] = qHTS assay to identify small molecule agonists of the RXR signaling pathway - cell viability counter screen (AID 1159529)
How it was run: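 Cell viability is measured by CellTiter-Glo luminescence, 30 min at room temperature, in wells already read for beta-lactamase. Engineered HEK 293T cells (RXR-alpha-UAS-bla) are dosed 16 hr at 37 C. Tetraoctyl ammonium bromide serves as positive control.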

[12] = qHTS assay to identify small molecule antagonists of the retinoid acid receptor (RAR) signaling pathway - cell viability counter screen (AID 1159551); also: % is scaled to controls: 0 for no effect and ±100 for the full control effect; nearly all actives have a fitted effect of over 35% in size
How it was run: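 Seed C3RL4 cells; next day add compound, then retinol to 1 uM final; incubate 6 h at 37 C; add CellTiter-Glo; read luminescence after 30 min at RT.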

[13] = qHTS assay to identify small molecule antagonists of the retinoic acid receptor (RAR) signaling pathway (AID 1159552)
How it was run: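 Quantitative HTS in C3RL4 RARE-luciferase reporter cells. Compounds were added with 1 uM (final) retinol; luminescence was read after 6 hr.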

[14] = qHTS assay to identify small molecule agonists of the retinoic acid receptor (RAR) signaling pathway (AID 1159553); also: % is scaled to controls: 0 for no effect and ±100 for the full control effect
How it was run: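 Activation of retinol signaling was monitored via a RARE luciferase reporter in C3RL4 cells. After 6 hr compound treatment at 37 C, detection reagent was added for 30 min at room temperature before luminescence reading.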

[15] = qHTS assay to identify small molecule antagonists of the estrogen related receptor (ERR) signaling pathway - cell viability counter screen (AID 1224818);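 also: series mostly up to about 46 µM; viability measured after 17.5 h of compound exposure; % is scaled to controls: 0 for no effect and ±100 for the full control effect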
How it was run: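 In the same ERR cell assay, compound-treated wells (17.5 h, 37 C) were multiplexed with a fluorogenic viability reagent, CellTiter-Fluor, read after 30 min to flag cytotoxic substances.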

COP(=O)(O)OC
inactive: Potency [1] | Potency [2] | outcome [3] | outcome [4] | Potency [5] | Potency [6] | Potency [7] | Potency [8] | outcome [9] | Potency [10] | Potency [11] | Potency [12] | Potency [13]

CC(C)(C)NC[C@H](O)c1ccc(O)cc1Cl
inactive: Potency [1] | Potency [2] | outcome [3] | outcome [4] | Potency [5] | Potency [6] | Potency [7] | Potency [8] | outcome [9] | Potency [10] | Potency [11] | Potency [12] | Potency [13] | Potency [14]

C=CCCC#N
inactive: Potency [1] | Potency [2] | outcome [3] | outcome [4] | Potency [5] | Potency [6] | Potency [7] | Potency [8] | outcome [9] | Potency [10] | Potency [11] | Potency [12] | Potency [13] | Potency [14]

C[C@H](N)C(=O)c1ccccc1
inactive: Potency [1] | Potency [2] | outcome [3] | outcome [4] | Potency [5] | Potency [6] | Potency [7] | Potency [8] | outcome [9] | Potency [10] | Potency [11] | Potency [12] | Potency [13]

Cc1ccc2c(c1)C1CN(C)CCC1N2 (stereo not given)
inactive: Potency [2] | outcome [3] | outcome [4] | Potency [5] | activity, negative = cytotoxicity [6] 3.75% [at 19 µM] | activity change, negative = inhibition [7] 3.88% [at 19 µM] | viability change, negative = cytotoxic [8] 5.2% [at 15.8 µM] | activation [9] 8.05% [at 15.8 µM] | activation [10] -0.325% [at 15.8 µM] | activity change, negative = cytotoxicity [11] -17.4% [at 15.8 µM] | activity change, negative = cytotoxicity [12] 2.36% [at 19 µM] | activity, negative = inhibition [13] -12.3% [at 19 µM] | Potency [14]

Cc1ccc(Cl)c(O)c1
inactive: Potency [1] | Potency [2] | outcome [3] | outcome [4] | Potency [5] | Potency [6] | Potency [7] | Potency [8] | outcome [9] | Potency [10] | Potency [11] | Potency [13]

CCOP(=S)(OCC)SCCl
inactive: Potency [2] | outcome [3] | outcome [4] | Potency [5] | Potency [6] | Potency [7] | Potency [8] | outcome [9] | Potency [10] | Potency [11] | Potency [12] | Potency [13] | Potency [14]

CCOC(=O)CC(SP(=S)(OC)OC)C(=O)OCC (stereo not given)
inactive: Potency [1] | outcome [3] | outcome [4] | Potency [5] | Potency [6] | Potency [7] | Potency [8] | outcome [9] | Potency [11] | Potency [12] | outcome [15]

CCc1ccc(C2CCNCC2)cc1
inactive: Potency [2] | outcome [3] | outcome [4] | Potency [5] | Potency [6] | Potency [7] | Potency [8] | outcome [9] | Potency [10] | Potency [11] | Potency [12] | Potency [13] | Potency [14]

CCCCS(=O)(=O)Cl
inactive: Potency [2] | outcome [3] | outcome [4] | Potency [5] | Potency [6] | Potency [7] | Potency [8] | outcome [9] | Potency [10] | Potency [11] | Potency [12] | Potency [13] | Potency [14]

O=P(O)(O)CN(CP(=O)(O)O)CP(=O)(O)O
inactive: Potency [1] | Potency [2] | outcome [3] | outcome [4] | Potency [5] | Potency [6] | Potency [7] | Potency [8] | outcome [9] | Potency [10] | Potency [11] | Potency [12] | Potency [13] | Potency [14]

CCOc1cc(OP(=S)(OC)OC)nc(CC)n1
inactive: Potency [1] | Potency [2] | outcome [3] | outcome [4] | Potency [5] | Potency [6] | Potency [7] | Potency [8] | outcome [9] | Potency [10] | Potency [11] | Potency [12] | Potency [13] | Potency [14]

N[C@@H](Cc1ccc(Oc2cc(I)c(O)c(I)c2)c(I)c1)C(=O)O
inactive: Potency [1] | Potency [2] | outcome [3] | outcome [4] | Potency [5] | Potency [6] | Potency [7] | Potency [8] | outcome [9] | Potency [10] | Potency [11] | Potency [12] | Potency [13] | Potency [14]

C[C@@H](N)[C@@H](O)c1ccccc1
inactive: Potency [1] | Potency [2] | outcome [3] | outcome [4] | Potency [5] | Potency [6] | Potency [7] | Potency [8] | outcome [9] | Potency [10] | Potency [11] | Potency [12] | Potency [13] | Potency [14]
